Assay outcomes deposited in PubChem BioAssay by several laboratories.
tim10-1 inh: tim10-1 yeast growth inhibition; 330,000 compounds, 2.2% hits; S. cerevisiae tim10-1 ts strain growth, BacTiter-Glo, 24 h; inhibition, % at 20 µM; AID 463190;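 active = inhibition of at least 40%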;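 also: mutant grown at 25 °C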
PfHsp90 yeast 2: reduces growth (ATP signal) of yeast expressing P. falciparum Hsp90; S. cerevisiae expressing PfHsp90, BacTiter-Glo ATP, 48 h; yeast lacking PDR1 and PDR3 efflux regulators; inhibition, % at 9.4 µM; 310,000 compounds, 0.32% hits; AID 504621;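 active = every replicate shows inhibition above about 80%, whatever the replicate mean, limit read from the data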
TIM10 inh: inhibits growth of TIM10 yeast strain; inhibition, % at 10 µM; AID 463195; 330,000 compounds, 1.4% hits; S. cerevisiae TIM10 strain growth, BacTiter-Glo luminescence, 24 h;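 active = inhibition of 40% or more at the single tested concentration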;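 also: wild-type TIM10 isogenic control strain grown at permissive 25 °C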
tim23-1 inh: growth inhibitors of tim23-1 mutant yeast; 330,000 compounds, 1.3% hits; inhibition, % at 20 µM; S. cerevisiae tim23-1 growth, BacTiter-Glo luminescence, 24 h;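 active = growth inhibition of the mutant yeast at or above 50%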;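 also: temperature-sensitive mutant grown at 25 °C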
SKKanGAS inh: SKKanGAS growth inhibition. 300,000 compounds, 1.3% hits. inhibition, % at 7.5 µM. AID 1662. S. pyogenes SKKanGAS, kanamycin growth, BacTiter-Glo, 6 h;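 active = mean replicate score, as percent of positive control median, at least 50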;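 also: strain carries kanamycin resistance gene driven by streptokinase promoter and grows in 40 µg/ml kanamycin; loss of luminescence reflects streptokinase promoter inhibition or plain growth inhibition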
Calb FLC: C. albicans growth modulation with fluconazole | C. albicans CaCi-2 (fluconazole-resistant clinical isolate) + fluconazole, Alamar Blue growth, 48 h | growth inhibition, % (concentration not given with the values) | 300,000 compounds, 0.57% hits;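 active = growth inhibition above about 58% in most replicates, limit read from the data, passing the limit was not always enough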;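 also: all wells also contain fluconazole at 8 µg/ml as a sub-toxic cotreatment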
tim10-1 confirm: tim10-1 yeast growth inhibition, confirmed; shares compounds with tim10-1 inh; inhibition, % at 20 µM; S. cerevisiae tim10-1 ts strain growth, BacTiter-Glo, 24 h; 7,400 compounds, 56% hits; AID 463213;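 active = inhibition of yeast growth at or above a set limit in either of two repeat tests at 20 µM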;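 also: tim10-1 mutant grown at permissive 25 °C to find synthetic lethal compounds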
TIM10 conf: TIM10 yeast growth inhibition, confirmed; shares compounds with TIM10 inh; S. cerevisiae tim10 strain growth, BacTiter-Glo luminescence, 24 h; inhibition, % at 10 µM; 4,600 compounds, 63% hits;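 active = inhibition of yeast growth at or above a set limit in either of two replicates at 10 µM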; also: this counterscreen used the strain with wild-type TIM10
tim23-1 confirm: tim23-1 yeast growth inhibition, confirmed | shares compounds with tim23-1 inh | S. cerevisiae tim23-1 growth, BacTiter-Glo luminescence, 24 h | inhibition, % at 20 µM | 4,400 compounds, 83% hits | AID 463218;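 active = inhibition above about 39% in either of two replicate wells at 20 µM, limit read from the data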;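 also: temperature-sensitive tim23-1 mutant grown at 25 °C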
Of the large screens only hits and unclear results are named; the others gave an inactive call (follow-up assays come after a bar, where shown). This is a sample that favours compounds with a hit; in the whole collection about 4.7% have one here.

COc1cccc(/C=C2/C(=O)NN(c3ccc(F)cc3)C2=O)c1	none
Nc1ccc2oc(-c3cc(Br)ccc3Cl)nc2c1	tim10-1 inh 54, TIM10 inh 41, tim23-1 inh 59 | tim10-1 confirm 41 | TIM10 conf 36 | tim23-1 confirm 55
COC(=O)c1cc(C)[nH]c2c(C)cc3nc4ccccc4c3c12	tim10-1 inh 50, tim23-1 inh 59 | tim10-1 confirm 42 | tim23-1 confirm inactive
Cc1cccc(/N=C/c2c(O)cc(C)oc2=O)n1	none
c1ccc2c(CN3CCOCC3)c3ccccc3c(CN3CCOCC3)c2c1	tim10-1 inh 53, TIM10 inh 61, tim23-1 inh 84 (no result: PfHsp90 yeast 2) | tim10-1 confirm 52 | TIM10 conf 50 | tim23-1 confirm inactive
Cc1ccc2c(c1)C(=O)C(=O)N2CCOc1ccccc1	none
O=C1/C(=C/c2ccc([N+](=O)[O-])cc2)CCc2ccccc21	none (no result: PfHsp90 yeast 2)
Cc1cccc(NC(=O)CSCC(=O)N(CCC(C)C)c2c(N)n(Cc3ccccc3)c(=O)[nH]c2=O)c1	none (no result: Calb FLC)
Cc1ccc(C2(c3ccc(C)cc3)NC(=O)N(CC(N)=O)C2=O)cc1	none
Cc1ccc(-c2ccc([C@H]3[C@@H]4C=CCC[C@@]4(C)C(=O)N3Cc3ccccc3)c(F)c2)cc1	none
COc1ccccc1OCc1cc(C(=O)N2CCN(C)C(c3ccccc3)C2)no1 (stereo not given)	tim10-1 inh 52, PfHsp90 yeast 2 107, tim23-1 inh 55 | tim10-1 confirm inactive | tim23-1 confirm inactive
CCOC(=O)c1sc(NC(=O)c2c(C)nn(Cc3ccccc3)c2C)cc1C	tim10-1 inh 42.6, TIM10 inh 61.1, tim23-1 inh 50.1 (no result: SKKanGAS inh, Calb FLC) | tim10-1 confirm 45.7 | TIM10 conf inactive | tim23-1 confirm 51.8
CC12CCC(C(=O)CC1=O)C2(C)C (stereo not given)	none (no result: tim10-1 inh, TIM10 inh, tim23-1 inh, SKKanGAS inh, Calb FLC)
O=C(NCCc1ccccc1)C(=O)c1c(-c2ccccc2)cc2ccccn12	tim10-1 inh 51, tim23-1 inh 53 | tim10-1 confirm 36 | tim23-1 confirm 54
O=c1cc(-c2ccc(C3CCCCC3)cc2)[nH][nH]1	tim10-1 inh 58.9, PfHsp90 yeast 2 94.0, tim23-1 inh 74.0 | tim10-1 confirm 32.5 | tim23-1 confirm inactive
O=S(=O)(c1ccccc1)c1nc(-c2ccc(F)cc2)oc1N1CCOCC1	none
CC(C)C[C@H]1CN=C(Nc2ccccc2)N1CC1CCCC1	none
CCCn1c(SC(C)C(=O)NC2CCCC2)n[nH]c1=O (stereo not given)	none (no result: PfHsp90 yeast 2, SKKanGAS inh, Calb FLC)
O=C(Nc1ccccc1C(=O)NC1CC1)c1ccc([N+](=O)[O-])o1	tim10-1 inh 48, tim23-1 inh 64 (no result: SKKanGAS inh, Calb FLC) | tim10-1 confirm 34 | tim23-1 confirm 66
COc1ccc(OCc2cc(/C=N\NC(=O)c3ccccc3)ccc2OC)cc1	tim10-1 inh 49, tim23-1 inh 52 | tim10-1 confirm inactive | tim23-1 confirm 45
Nc1nc(CN2CCN(c3ccccc3F)CC2)nc(N2CCCc3ccccc32)n1	none (no result: SKKanGAS inh, Calb FLC)
CCN(CC)CCN(C(=O)CCS(=O)(=O)c1ccccc1)c1nc2cc(C)cc(C)c2s1	tim10-1 inh 51, TIM10 inh 44, tim23-1 inh 55, SKKanGAS inh inconclusive | tim10-1 confirm inactive | TIM10 conf 30 | tim23-1 confirm 39
Cc1cc(C)n(S(=O)(=O)c2ccc(Cl)cc2)n1	none
S=C(NCc1ccc2[nH]c3c(c2c1)CCCC3)Nc1ccccc1	tim10-1 inh 46, TIM10 inh 48, tim23-1 inh 53 | tim10-1 confirm 43 | TIM10 conf 51 | tim23-1 confirm 59
Cc1cc(C)c2sc(NC(=O)C3CC3)nc2c1	tim10-1 inh 47, TIM10 inh 42, tim23-1 inh 61 | tim10-1 confirm 32 | TIM10 conf 34 | tim23-1 confirm 65
Cc1ccc2c(c1)-c1cc(C)ccc1C2=O	none (no result: tim10-1 inh, TIM10 inh, tim23-1 inh, SKKanGAS inh, Calb FLC)
CCN(CC)S(=O)(=O)c1ccc(C(=O)Nc2nnc(COC)o2)cc1	none
O=[N+]([O-])c1c(C(Cl)Cl)nn(-c2ccc(Cl)cc2)c1N1CCCCC1	tim10-1 inh 44.4, TIM10 inh 55.8, tim23-1 inh 64.4, Calb FLC 80.8 | tim10-1 confirm 62.1 | TIM10 conf 41.0 | tim23-1 confirm 67.3
c1csc(CNc2nc(-c3cccs3)nc3ccccc23)c1	tim10-1 inh 51, TIM10 inh 42, tim23-1 inh 57 | tim10-1 confirm 44 | TIM10 conf inactive | tim23-1 confirm 52
CCCC(=O)Nc1nc(C)c(-c2csc(Nc3ccc(Cl)cc3)n2)s1	none
Cc1cc(C)nc(/N=C(\N)Nc2ccc(C(C)C)cc2)n1	none
Cc1ccc(C(=O)N/N=C/c2cccc(OC(=O)/C=C/c3ccco3)c2)cn1	none
COc1cc(CCC(=O)Nc2nccs2)cc(OC)c1OC	none
Cc1c(Cl)cccc1N=Cc1ccc([N+](=O)[O-])s1	tim10-1 inh 67, PfHsp90 yeast 2 112, TIM10 inh 83, tim23-1 inh 65 | tim10-1 confirm 61 | TIM10 conf 65 | tim23-1 confirm 76
O=C1C(Cl)=C(NCc2cccnc2)C(=O)c2ccccc21	tim10-1 inh 45, tim23-1 inh 69 | tim10-1 confirm inactive | tim23-1 confirm 64
COc1ccc2oc(/C=C/N(C)C)c(C(=O)c3ccc(Cl)cc3)c2c1	tim10-1 inh 44.6, PfHsp90 yeast 2 111.6, tim23-1 inh 50.1 | tim10-1 confirm inactive | tim23-1 confirm 50.8
COc1ccc(NC(=O)c2ccc3c(c2)C(=O)N(Cc2ccncc2)C3=O)cc1S(N)(=O)=O	none (no result: SKKanGAS inh, Calb FLC)
N#Cc1cc(N)ccc1Sc1ccc(Cl)cc1	tim10-1 inh 55, tim23-1 inh 69 | tim10-1 confirm 31 | tim23-1 confirm 48
O=C(COc1ccc(S(=O)(=O)N2CCCC2)cc1)Nc1ccc(F)cc1	none
COC(=O)c1ccccc1-c1ccc(C(c2c(C)[nH][nH]c2=O)c2c(C)[nH][nH]c2=O)o1	tim10-1 inh 56, TIM10 inh 46, tim23-1 inh 54 | tim10-1 confirm 36 | TIM10 conf 36 | tim23-1 confirm 48
COC(=O)N/N=C/c1ccc([N+](=O)[O-])s1	tim10-1 inh 42.1, tim23-1 inh 82.7 | tim10-1 confirm 33.5 | tim23-1 confirm 88.5
CCCCC(NC(=O)Cc1c(C)c2cc3c(-c4ccccc4)coc3c(C)c2oc1=O)C(=O)O (stereo not given)	none
